Screening data deposited in PubChem by several laboratories.
C-LANA FP: inhibitors of KSHV C-LANA binding to DNA, primary screen, biochemical, fluorescence polarization, FAM-LBS DNA, MBP-C-LANA, single point; Kaposi's sarcoma herpesvirus LANA C-terminal domain (residues 932-1162) DNA binding; inhibition, % at 9 µM; 340,000 tested, 0.078% active;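 active = highest replicate inhibition at or above 60% at 9 µM, even if other replicates fall short; inactive = all replicates below 60% inhibition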;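 also: 0% = neutral control wells and 100% = 4 µM acridine orange control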
BCLXL inh: inhibitors of human Bcl-xL, primary screen, biochemical, fluorescence polarization, HTS. Bcl-2-like protein 1 (Homo sapiens), Q07817. GST-Bcl-xL / FITC-Bim BH3 peptide fluorescence polarization. inhibition, % at 10.9 µM. 320,000 tested, 0.7% active. AID 2129, 2009;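 active = inhibition above the mean of all tested compounds plus 3 SD, cutoff set per campaign, cut at about 30% in these data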;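 also: 0% = DMSO wells and 100% = unlabeled Bim-BH3 peptide competitor; inhibitors lower millipolarization by displacing the labeled peptide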
GLD-1 TGE inh: GLD-1/TGE RNA complex disruptors, primary screen, biochemical, fluorescence polarization; purified GLD-1 + fluorescein TGE RNA; inhibition, % at 5.96 µM; 320,000 tested, 0.44% active; AID 2280, 2010;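 active = percent inhibition above a per-plate cutoff, the plate mean of test compounds plus 3 SD, cut at about 30% in these data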;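 also: 0% = DMSO wells with GLD-1 and probe and 100% = wells lacking GLD-1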
E coli Lon inh: inhibitors of E. coli Lon protease, primary screen, biochemical, fluorescence polarization; purified E. coli Lon protease; inhibition, % at 7.94 µM; 360,000 tested, 0.42% active; in the data active = inhibition above about 13%, passing the limit was not always enough;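 also: 0% = enzyme with probe and DMSO and 100% = no enzyme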
Target sequence (P0A9M0 whole entry, looked up): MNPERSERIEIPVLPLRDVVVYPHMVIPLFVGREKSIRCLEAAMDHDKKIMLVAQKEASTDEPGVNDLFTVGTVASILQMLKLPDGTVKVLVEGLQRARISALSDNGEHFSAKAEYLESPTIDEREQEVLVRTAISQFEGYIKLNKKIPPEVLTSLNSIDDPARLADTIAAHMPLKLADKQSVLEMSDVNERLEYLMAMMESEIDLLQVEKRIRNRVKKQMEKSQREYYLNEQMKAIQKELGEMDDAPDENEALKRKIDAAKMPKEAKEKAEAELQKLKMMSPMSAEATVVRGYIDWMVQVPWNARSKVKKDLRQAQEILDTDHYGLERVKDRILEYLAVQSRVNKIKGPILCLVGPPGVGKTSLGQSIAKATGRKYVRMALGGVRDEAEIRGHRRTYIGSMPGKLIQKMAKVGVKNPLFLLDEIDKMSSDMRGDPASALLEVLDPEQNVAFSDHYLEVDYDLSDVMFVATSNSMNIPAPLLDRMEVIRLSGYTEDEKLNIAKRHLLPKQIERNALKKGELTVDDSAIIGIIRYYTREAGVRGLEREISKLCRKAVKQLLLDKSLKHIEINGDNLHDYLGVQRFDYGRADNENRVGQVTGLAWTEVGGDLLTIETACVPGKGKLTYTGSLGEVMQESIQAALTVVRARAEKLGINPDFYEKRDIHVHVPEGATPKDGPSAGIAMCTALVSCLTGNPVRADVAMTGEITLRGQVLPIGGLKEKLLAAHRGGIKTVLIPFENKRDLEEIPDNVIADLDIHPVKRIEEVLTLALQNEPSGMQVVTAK
MCL1 BIM primary: inhibitors of MCL1 binding to BIM-BH3, primary screen, biochemical, fluorescence polarization | inhibition, % at 10.9 µM | Induced myeloid leukemia cell differentiation protein Mcl-1 (Homo sapiens), Q07820 | 320,000 tested, 0.68% active | GST-MCL1 / FITC-Bim-BH3 fluorescence polarization;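 active = inhibition above the mean inhibition of all tested compounds plus 3 SD, set per campaign, cut at about 40% in these data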;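 also: 0% = DMSO wells and 100% = unlabeled Bim-BH3 peptide control; higher means more loss of mP so more displacement of Bim peptide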
Keap1 Nrf2 FP: Keap1-Nrf2 protein-protein interaction inhibitors, primary screen, biochemical, fluorescence polarization, single point; inhibition, % at 9.4 µM; AID 504523, 2011; 340,000 tested, 0.15% active; Kelch-like ECH-associated protein 1 (Homo sapiens), Q14145; Keap1 Kelch-Nrf2 peptide fluorescence polarization, 1536-well; in the data active = inhibition above about 12%;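 also: human Keap1 Kelch domain with fluorescein labeled Nrf2 9mer peptide probe; 0% = neutral control wells and 100% = peptide positive control; higher means more block of Keap1 binding to Nrf2 peptide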
Bcl-xL conf: Bcl-xL inhibitors blocking Bim BH3 binding, confirmation, counter-screen for MCL1 inhibitor project, biochemical, fluorescence polarization. shares compounds with MCL1 BIM primary. GST-Bcl-xL / FITC-Bim BH3 peptide FP binding. inhibition, % at 10.9 µM. 1,700 tested, 54% active. AID 2166, 2009;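 active = inhibition above a cutoff equal to the mean inhibition of all tested compounds plus 3 SD, cut at about 30% in these data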;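 also: 0% = DMSO wells and 100% = unlabeled Bim BH3 control peptide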
MCL1 BIM confirm: inhibitors of MCL1 binding to BIM-BH3, confirmation, biochemical, fluorescence polarization, triplicate; shares compounds with MCL1 BIM primary; GST-MCL1 / FITC-Bim-BH3 fluorescence polarization; inhibition, % at 10.9 µM; 1,700 tested, 61% active; AID 2168, 2009;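 active = inhibition above the average of all tested compounds plus 3 SD, cut at about 40% in these data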;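 also: 0% = DMSO wells and 100% = unlabeled Bim-BH3 control peptide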
An asterisk follows results filed as active. In the library only some 1.3% were active in any assay of this set; here they are far more common.

For COc1ccc(Cl)cc1N(CC(=O)N1CCC(C)CC1)S(C)(=O)=O the results were C-LANA FP -0.2, BCLXL inh 1.1, GLD-1 TGE inh -3.1, E coli Lon inh -7.5, MCL1 BIM primary 65.3*, Keap1 Nrf2 FP 0.2, Bcl-xL conf 10.6 and MCL1 BIM confirm 16.7.
`O=C(O)C1=C[C@H](c2coc3ccccc3c2=O)C[C@H](OCCCCO)O1` gave C-LANA FP 1.1, BCLXL inh 8.9, GLD-1 TGE inh 16.1, E coli Lon inh 5.8, MCL1 BIM primary 59.4*, Keap1 Nrf2 FP -0.9, Bcl-xL conf 12.9 and MCL1 BIM confirm 6.7.
Screening CCCCN(C(=O)C1=COCCO1)c1c(N)n(CCC)c(=O)[nH]c1=O returned C-LANA FP -0.3, BCLXL inh 11.6, GLD-1 TGE inh 10.4, E coli Lon inh -1.1, MCL1 BIM primary 10.9 and Keap1 Nrf2 FP 0.3.
`COc1ccc(/C=C/C(=O)OCC(=O)Nc2ccc3[nH]c(=O)[nH]c3c2)cc1OC` gave C-LANA FP -2.2, BCLXL inh 0.8, GLD-1 TGE inh 3.5, E coli Lon inh 11.9, MCL1 BIM primary -1.3 and Keap1 Nrf2 FP -3.7.
O=Nc1c(O)ccc2cc(S(=O)(=O)O)ccc12 was read as C-LANA FP 5.0, E coli Lon inh 1.9 and Keap1 Nrf2 FP 4.7.
O=C(CNC(=O)c1ccccc1F)c1ccccc1 was read as C-LANA FP 1.2, BCLXL inh 4.6, GLD-1 TGE inh 9.1, E coli Lon inh 0.4, MCL1 BIM primary 5.0 and Keap1 Nrf2 FP 0.8.
For CCC1=NNc2cccc3c(OC)ccc1c23 the results were BCLXL inh 115.7*, GLD-1 TGE inh 10.9, MCL1 BIM primary 125.9*, Bcl-xL conf 45.1* and MCL1 BIM confirm 37.5.
`COc1ccc(-c2coc3c(CN4CCCCC4C)c(O)ccc3c2=O)cc1` (stereo unspecified) gave C-LANA FP -0.2, BCLXL inh 11.5, GLD-1 TGE inh -3.7, E coli Lon inh -8.3, MCL1 BIM primary 0.5 and Keap1 Nrf2 FP -0.6.
Screening COc1ccc2[nH]c3c(c2c1)CCNC3c1ccc([N+](=O)[O-])o1 (stereo unspecified) returned C-LANA FP 22.4, BCLXL inh 87.2*, GLD-1 TGE inh 37.2*, E coli Lon inh 11.3, MCL1 BIM primary 96.1*, Keap1 Nrf2 FP 6.2, Bcl-xL conf 79.4* and MCL1 BIM confirm 101.3*.
`Cc1ccc(-c2nc(-c3ccncc3)no2)cc1Cl` gave C-LANA FP -2.4, BCLXL inh 0.8, GLD-1 TGE inh -2.9, E coli Lon inh 6.9, MCL1 BIM primary 2.6 and Keap1 Nrf2 FP -0.2.
For Cc1ccc(NCc2ccccc2O)cc1 the results were C-LANA FP 1.3, BCLXL inh 3.3, GLD-1 TGE inh 5.7, E coli Lon inh 3.2, MCL1 BIM primary 8.6 and Keap1 Nrf2 FP 2.4.
Screening NC(=O)c1cccnc1Oc1ccc(Cl)cc1Cl returned C-LANA FP -2.2, BCLXL inh 1.1, GLD-1 TGE inh -2.9, E coli Lon inh 4.7, MCL1 BIM primary 54.4*, Keap1 Nrf2 FP 0.4, Bcl-xL conf 5.7 and MCL1 BIM confirm -1.2.
